Results reported in PubChem BioAssay (EPA / NIEHS).
Calls of active or inactive are those of the source. Rule for the calls: active = hit-call score of the fitted dose curve at least 0.9, where 1 is the maximum; inactive = score below 0.9.

Experiment: BSK_3C_VCAM1: BioMAP Diversity Plus: 3C Assay for Vascular cell adhesion molecule 1 (VCAM1) Biomarker Activity (AID 2282999)
Details: BioMAP 3C HUVEC, VCAM1 ELISA, cytokine-stimulated; actives raise or lower the signal
Method: BSK_3C is a cell-based, multiplexed-readout assay that uses umbilical vein endothelium, a human vascular primary cell, with measurements taken at 24 hours after chemical dosing in a 96-well plate.BSK_3C_VCAM1 is an assay component measured in the BSK_3C assay. It measures VCAM-1 antibody related to regulation of gene expression using ELISA technology.Data from the assay component BSK_3C_VCAM1 was analyzed into 1 assay endpoint. This assay endpoint, BSK_3C_VCAM1, was analyzed with bidirectional fitting relative to DMSO as the negative control and baseline of activity. Using a type of binding reporter, gain or loss-of-signal activity can be used to understand changes in the signaling as they relate to the gene VCAM1. Furthermore, this assay endpoint can be referred to as a primary readout, because this assay has produced multiple assay endpoints where this one serves a signaling function. To generalize the intended target to other relatable targets, this assay endpoint is annotated to the cell adhesion molecules intended target family, where the subfamily is Immunoglobulin CAM.
The levels of cell surface (or secreted, indicated by the prefix "s") biomarker endpoints were measured by ELISA. Overt cytotoxicity to cells in confluent adherent cultures (all systems other than the BT system) was assessed by measuring total protein levels using sulforhodamine B (SRB) staining in parallel cultures at the time of biomarker measurements, indicated as SRB endpoints. For proliferation assays for adherent cell types, individual cell types are cultured at sub-confluence and relative cell numbers quantified by SRB staining at time points optimized for each system (48 h: 3C and CASM3C systems; 72 h: BT and HDF3CGF systems; 96 h: SAg system). SRB was performed by staining cells with 0.1% SRB after fixation with 10% TCA and reading wells at 560 nm.Viability and proliferation of PBMC (T cells) was quantified by Alamar Blue reduction for the SAg and BT systems. For PBMC viability (referred to as PBMC Cytotoxicity within the assay endpoint names), cells were plated (75,000/well in a 96-well plate) and then chemical samples added for 1 h before addition of activators, SEB and TSST-1 (20 ng/mL final concentration each). Cells were incubated for 90 h. Then, Alamar Blue (20 uL/well) (Invitrogen, Cat DAL1100) was added for 6 h, and the plates were read with a fluorescence microplate reader at 546/580 nm (excitation/emission). For PBMC proliferation, cells were plated and activated as above but incubated for only 16 h prior to addition of Alamar Blue. Plates were read after 6 h.

SMILES | outcome | AC50
CC(C)O.CC(C)O.OCCN(CCO)CCO.OCCN(CCO)CCO.[Ti] | inactive | –
COc1ccccc1N | inactive | –
C=CC(Cl)CCl (stereo not given) | inactive | –
Clc1cccc(Cl)c1 | inactive | –
Oc1c(Cl)cc(Cl)cc1Cl | inactive | –
CC1(C)[C@H](C(=O)O[C@H](C#N)c2cccc(Oc3ccccc3)c2)[C@@H]1/C=C(\Cl)C(F)(F)F | inactive | –
O=S(=O)(C(Cl)(Cl)Cl)C(Cl)(Cl)Cl | – | 2.08 µM (active)
C#CCOC(=O)/C=C(C)/C=C/CC(C)CCCC(C)C (stereo not given) | inactive | –
Cc1cc(Cl)ccc1OC(C)C(=O)O (stereo not given) | inactive | –
OCCN(CCO)CCO | inactive | –
CC(C)(C)c1ccccc1O | inactive | –
Cc1cc(Cl)ccc1N | inactive | –
CCOP(=O)(OCC)SCCSCC | inactive | –
Clc1cccc(Cl)c1Cl | inactive | –
CCOC(=O)CCN(SN(C)C(=O)Oc1cccc2c1OC(C)(C)C2)C(C)C | – | 20 µM (active)
N#CCCC(Br)(C#N)CBr (stereo not given) | – | 7.92 µM (active)
Oc1c(Br)cc(Br)cc1Br | – | 31.4 µM (active)
O=C(CCl)NCO | inactive | –
CC(C)=CC1C(C(=O)OCc2cccc(Oc3ccccc3)c2)C1(C)C (stereo not given) | inactive | –
CCOP(=O)(OCC)OC(=CCl)c1ccc(Cl)cc1Cl | inactive | –

SMILES | outcome | AC50
Cc1ccccc1OP(=O)(Oc1ccccc1)Oc1ccccc1 | – | 20 µM (active)
O=C(O)C1(c2ccc3c(c2)OC[C@H](Cc2ccc(-c4ccccc4)cc2)[C@H]3O)CCCC1 | – | 20 µM (active)
CC(C=O)Cc1ccc2c(c1)OCO2 (stereo not given) | inactive | –
CCOP(=S)(OCC)OP(=S)(OCC)OCC | – | 31.9 µM (active)
N#Cc1cccnc1 | inactive | –
Cc1ccc2nc3sc(=O)sc3nc2c1 | – | 7.59 µM (active)
Nc1c(Oc2ccccc2)cc(O)c2c1C(=O)c1ccccc1C2=O | inactive | –
O=C(N[C@H]1CN2CCC1CC2)c1ccc2c(c1)OCCO2 | inactive | –
CCC(C)(C#N)N=NC(C)(C#N)CC (stereo not given) | inactive | –
CCCCOC(=O)COC(=O)c1ccccc1C(=O)OCCCC | inactive | –
O=[N+]([O-])c1ccc(Nc2ccccc2)cc1 | inactive | –
NC(=O)CCl | inactive | –
CCCCCCCCCCCCc1cccc(S(=O)(=O)O)c1 | inactive | –
Cc1ccccc1OP(=O)(Oc1ccccc1C)Oc1ccccc1C | – | 11.8 µM (active)
O=C(Cc1ccccc1)OCCc1ccccc1 | inactive | –
Cc1cccc(OP(=O)(Oc2cccc(C)c2)Oc2cccc(C)c2)c1 | inactive | –
Oc1cc(Cl)c(Cl)cc1Cl | inactive | –
c1ccc(-c2cccc(-c3ccccc3)c2)cc1 | – | 20 µM (active)
CCOP(=S)(OCC)SCS(=O)(=O)C(C)(C)C | inactive | –
CCOC(=O)C(SP(=S)(OC)OC)c1ccccc1 (stereo not given) | – | 25.8 µM (active)
